# Source: PubChem BioAssay (NCATS)
# “And” between values parts separate entries of the source, which are not always exact repeats. Identical values can stand only once. Results filed as inconclusive are left out. Entries that show only a call come without a potency. The source made the active and inactive calls. Calls come from the whole dose curve; as a rule, active = well fitted curve in the direction sought with a large enough effect; inconclusive = small, poorly fitted or top-dose-only effect, or another doubt; inactive = no such curve, though single readings can be large; an effect the other way counts as inactive or inconclusive.
# Assay: qHTS for differential inhibitors of proliferation of Plasmodium falciparum line Dd2 (AID 1882); note: nearly all actives have a fitted effect of over 65% in size
# Conditions: Potency: Plasmodium falciparum Dd2 proliferation inhibition; series mostly up to 28.7 µM
# Method in brief: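 RBC culture, 0.3% parasitemia / 2.5% Hct final; cpd added by pin tool in DMSO; 72 h, 37 C, 5% CO2; lysis buffer + SYBR Green I, o/n RT dark; FI 485/535; norm. to artemisinin 0.29 uM and DMSO.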
# Potency is the fitted concentration of half-maximal effect.
row,SMILES,Potency
1,CO[C@@]1(NC(=O)CSCC#N)C(=O)N2C(C(=O)O)=C(CSc3nnnn3C)CS[C@@H]21,inactive
2,NC(=O)N1c2ccccc2C=Cc2ccccc21,inactive
3,Nc1c2c(nc3ccccc13)CCCC2O (configuration not stated),inactive
4,c1cc(CN2CCCCC2)cc(OCCCNc2nc3ccccc3s2)c1,7.08 µM (active)
5,Cc1nc2sccn2c(=O)c1CCN1CCC(=C(c2ccc(F)cc2)c2ccc(F)cc2)CC1,7.94 µM (active)
6,CNC1(C)C2CCC(C2)C1(C)C (configuration not stated),inactive
7,COc1cc(C(=O)OCCCN2CCCN(CCCOC(=O)c3cc(OC)c(OC)c(OC)c3)CC2)cc(OC)c1OC,7.08 µM (active)
8,OC(CCN1CCCCC1)(c1ccccc1)C1CCCCC1 (configuration not stated),3.55 µM (active)
9,CCN(CC)CCNC(=O)c1ccc(NC(C)=O)cc1,inactive
10,O=c1[nH]c(=O)n([C@H]2C[C@H](O)[C@@H](CO)O2)cc1Br,inactive
11,c1ccc2c(c1)CCCC2C1=NCCN1 (configuration not stated),inactive
12,CCN1CCc2nc(N)oc2CC1,inactive
13,CC(=O)OC(C)C[N+](C)(C)C (configuration not stated),inactive
14,FC(F)(F)c1ccccc1-n1ccnc1,inactive
15,C[N+](C)(C)CCOC(N)=O,inactive
16,Cc1scc2c1N(C(=O)CN1CCN(C)CC1)c1ccccc1NC2=O,inactive
17,Fc1ccc(C(c2ccc(F)cc2)N2CCN(C/C=C/c3ccccc3)CC2)cc1,12.6 µM (active)
18,NC/C=C/C(=O)O,inactive
19,CC(C)COCC(CN(Cc1ccccc1)c1ccccc1)N1CCCC1 (configuration not stated),inactive
20,COCCc1ccc(OCC(O)CNC(C)C)cc1 (configuration not stated),inactive
21,OCCN1CCN(CCCN2c3ccccc3C=Cc3ccccc32)CC1,5.62 µM (active) and 7.94 µM (active)
22,CC(N=C(NC#N)Nc1ccncc1)C(C)(C)C (configuration not stated),inactive
23,CCCN(CCC)C(=O)C(CCC(=O)O)NC(=O)c1ccccc1 (configuration not stated),inactive
24,CCN1CCC[C@H]1CNC(=O)c1c(O)c(Cl)cc(Cl)c1OC,inactive
25,CC(C(=O)O)c1ccc(CC2CCCC2=O)cc1 (configuration not stated),inactive
26,O=C1NCN(c2ccccc2)C12CCN(CCCC(c1ccc(F)cc1)c1ccc(F)cc1)CC2,8.91 µM (active)

# Assay: qHTS for differential inhibitors of proliferation of Plasmodium falciparum line W2 (AID 1883);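 note: parasites grown with compound for 72 h before lysis and staining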
# Conditions: Potency: Plasmodium falciparum W2 proliferation inhibition; series mostly up to 28.7 µM
row,SMILES,Potency
1,CC(=O)Oc1cc(C(C)C)c(OCCN(C)C)cc1C,7.94 µM (active)
2,c1cc(CN2CCCCC2)cc(OCCCNc2nc3ccccc3s2)c1,2.51 µM (active)
3,Cc1nc2sccn2c(=O)c1CCN1CCC(=C(c2ccc(F)cc2)c2ccc(F)cc2)CC1,10 µM (active)
4,CNC1(C)C2CCC(C2)C1(C)C (configuration not stated),8.91 µM (active)
5,COc1cc(C(=O)OCCCN2CCCN(CCCOC(=O)c3cc(OC)c(OC)c(OC)c3)CC2)cc(OC)c1OC,3.55 µM (active)
6,Cc1nc2ccccn2c(=O)c1CCN1CCC(C(=O)c2ccc(F)cc2)CC1,7.94 µM (active)
7,OC(CCN1CCCCC1)(c1ccccc1)C1CCCCC1 (configuration not stated),3.16 µM (active)
8,CCN(CC)CCNC(=O)c1ccc(NC(C)=O)cc1,inactive
9,CCOC(=O)C1=C(C)NC(C)=C(C(=O)OC)C1c1cccc([N+](=O)[O-])c1 (configuration not stated),6.31 µM (active)
10,O=c1[nH]c(=O)n([C@H]2C[C@H](O)[C@@H](CO)O2)cc1Br,inactive
11,CCN1CCc2nc(N)oc2CC1,inactive
12,CC(=O)OC(C)C[N+](C)(C)C (configuration not stated),inactive
13,COCCOC(=O)C1=C(C)NC(C)=C(C(=O)OC(C)C)C1c1cccc([N+](=O)[O-])c1 (configuration not stated),6.31 µM (active)
14,C[N+](C)(C)CCOC(N)=O,inactive
15,Fc1ccc(C(c2ccc(F)cc2)N2CCN(C/C=C/c3ccccc3)CC2)cc1,3.98 µM (active)
16,COc1ccc(CN(CCN(C)C)c2ccccn2)cc1,5.62 µM (active)
17,NC/C=C/C(=O)O,inactive
18,OCCN1CCN(CCCN2c3ccccc3C=Cc3ccccc32)CC1,2.51 µM (active) and 2.24 µM (active)
19,CC(N=C(NC#N)Nc1ccncc1)C(C)(C)C (configuration not stated),11.2 µM (active)
20,CCCN(CCC)C(=O)C(CCC(=O)O)NC(=O)c1ccccc1 (configuration not stated),inactive
21,O=C1NCN(c2ccccc2)C12CCN(CCCC(c1ccc(F)cc1)c1ccc(F)cc1)CC2,2.82 µM (active)
